Molecules are shown by their SMILES. Results filed as inconclusive are left out. Calls of active or inactive are those of the source. The call rests on the fitted dose curve; in most records, active means well fitted cell-killing curve with a large enough effect; inconclusive means small, poorly fitted or top-dose-only effect, or effect the other way; inactive means no such curve, though single readings can be large or run the other way.
On the % scale 0 is the no-effect control and ±100 the full control effect; potency means the concentration at half of the fitted maximal effect.

This test relates to JEG-3. As to the kind of experiment: Confirmatory qHTS for gynecologic anti-cancer compounds from libraries of approved drugs and bioactive compounds. Further: nearly all actives have a fitted effect of over 55% in size. As to conditions: gynecologic cancer cell panel viability, ATPlite luminescence, 48 h; series mostly up to 57.6 µM. The method, boiled down: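 Seeding 1,000 cells per well preceded overnight (16 h) attachment, after which 48 h drug treatment across 57.5 uM–0.977 nM (11 points) was applied. Remaining cellular ATP, detected by ATPlite luminescence, defined IC50.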
On the technique in general: In qHTS, concentration-response curves come from the screen itself.
As for `COc1cc2c(c(OC)c1OC)-c1ccc(OC)c(=O)cc1[C@@H](NC(C)=O)CC2`, the Potency is 0.178 µM (active).

Turning to `Nc1ccc(C(=O)Nc2cccc(-c3nc(N4CCOCC4)c4oc5ncccc5c4n3)c2)cn1`, the Potency was 5.44 µM (active).

`CC1=C(/C=C/C(C)=C/C=C/C(C)=C/C(=O)Nc2ccc(O)cc2)C(C)(C)CCC1`: the Potency is 21.7 µM (active).

`CCC1C(=O)N(C)c2cnc(Nc3ccc(C(=O)NC4CCN(C)CC4)cc3OC)nc2N1C1CCCC1` (configuration not stated): the Potency was 0.0153 µM (active).

As for `CC(C)c1nn(-c2c(Cl)cccc2Cl)c2nc(Cc3ccc(OCCO)cc3)[nH]c(=O)c12`, the Potency was 0.0685 µM (active).

Turning to `Cn1cnc2c(F)c(Nc3ccc(Br)cc3F)c(C(=O)NOCCO)cc21`, the Potency entry was “inactive”.

`CCC1C(=O)N(C)c2cnc(Nc3ccc(C(=O)NC4CCC(N5CCN(CC6CC6)CC5)CC4)cc3OC)nc2N1C(C)C` (configuration not stated): the Potency was 0.0611 µM (active).

Regarding `O=C(CCCCCCC(=O)Nc1ccccc1)NO`, the Potency was 2.43 µM (active).

Turning to `CCCCN(CCCC)C(=O)CN1C[C@H](c2ccc3c(c2)OCO3)[C@@H](C(=O)O)[C@@H]1c1ccc(OC)cc1`, the Potency result was “inactive”.

On to `CC(C)C[C@H](NC(=O)[C@H](CCc1ccccc1)NC(=O)CN1CCOCC1)C(=O)N[C@@H](Cc1ccccc1)C(=O)N[C@@H](CC(C)C)C(=O)[C@@]1(C)CO1`, for which the Potency was 17.2 µM (active).

On to `Cc1cnc(CNC(=O)c2c(=O)c3ccc(N4CCCN(C)CC4)nc3n3c2sc2ccccc23)cn1`, for which the activity change, negative = viability loss was -17.5% [at 10.6 µM] (inactive).

Regarding `Cc1cc(C2CCCCC2)n(O)c(=O)c1`, the Potency is 11.1 µM (active).

Take `N=C(N)c1ccc(OCCCCCOc2ccc(C(=N)N)cc2)cc1`: the Potency is 3.43 µM (active).

Regarding `O=C(Nc1cccnc1)N1CCC(Cc2cccc(Oc3ccc(C(F)(F)F)cn3)c2)CC1`, the Potency was 7.69 µM (active).

As for `CO[C@@]12[C@H](COC(N)=O)C3=C(C(=O)C(C)=C(N)C3=O)N1C[C@@H]1N[C@@H]12`, the Potency result is “inactive”.

Turning to `COc1cccc2cc(-c3nc(C4CCC(C(=O)O)CC4)n4ncnc(N)c34)[nH]c12` (configuration not stated), the Potency entry was “inactive”.

As to `CC[C@@]1(O)C(=O)OCc2c1cc1n(c2=O)Cc2cc3cc(O)ccc3nc2-1`, the Potency is 0.217 µM (active).

On to `COc1ccc(-c2cc3nccn3c(Nc3ncccc3C(N)=O)n2)cc1OC`, for which the Potency is 12.2 µM (active).

Consider `O=C(Nc1cn[nH]c1-c1nc2ccc(CN3CCOCC3)cc2[nH]1)NC1CC1`, for which the Potency is 12.2 µM (active).

As for `Cc1[nH]c2ccccc2c1CCNCc1ccc(/C=C/C(=O)NO)cc1`, the Potency was 0.193 µM (active).

In the case of `CCS(=O)(=O)c1cccc(-c2cc(C(=O)NC3CCN(C)CC3)c(C)c3[nH]c4ncc(C)cc4c23)c1`, the Potency was 2.67 µM (active).

`CN1C2CCC1CC(OC(=O)[C@H](CO)c1ccccc1)C2` (some centres not stated): the Potency result was “inactive”.

`COc1cc2c(Oc3ccc(-c4cnc(Nc5ccc(F)cc5)n(C)c4=O)cc3F)ccnc2cc1OCCCN1CCOCC1`: the Potency result was “inactive”.

For `O=c1cc(CN2CCOCC2)occ1OCCCCCSc1ccnc2cc(C(F)(F)F)ccc12`, the Potency is 8.63 µM (active).

`O=C(O)C1(Cc2cccc(Nc3nccs3)n2)CCC(Oc2cccc(Cl)c2F)CC1` (configuration not stated): the Potency result was “inactive”.

`Cn1cnc([N+](=O)[O-])c1Sc1ncnc2nc[nH]c12`: the Potency is 8.63 µM (active).

For `Cc1cnc(Nc2ccc(OCCN3CCCC3)cc2)nc1Nc1cccc(S(=O)(=O)NC(C)(C)C)c1`, the Potency was 24.3 µM (active).

Turning to `CN1CCN(Cc2ccc(NC(=O)Nc3ccc(Oc4cc(NC(=O)C5CC5)ncn4)cc3)cc2C(F)(F)F)CC1`, the Potency is 0.243 µM (active).

For `CCN(CC)CCNC(=O)c1c(C)[nH]c(/C=C2\C(=O)Nc3ccc(F)cc32)c1C`, the Potency was 25.1 µM (active).

`CN(C[C@@H]1COCCO1)S(=O)(=O)Nc1ccc2ccc3ncc(-c4cnn(C)c4)cc3c(=O)c2c1`: the Potency result was “inactive”.

Take `COc1cc2ncnc(Nc3ccc(F)c(Cl)c3)c2cc1OCCCN1CCOCC1`: the Potency result was “inactive”.

As for `COc1ccc(-c2nc3ccc(C4=NNC(=O)CC4C)cc3[nH]2)cc1` (configuration not stated), the Potency is 21.7 µM (active).

The values are drawn from PubChem BioAssay AID1345085 (National Center for Advancing Translational Sciences (NCATS), 2018).
